KCNQ2 enhance: potentiators of rat KCNQ2 potassium channel | CHO-K1 KCNQ2, FluxOR thallium flux fluorescence; stronger effect = higher value | O88943 | B-score at 10 µM | 0.54% of 310,000 active;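 active = fluorescence ratio B-score at least 3 SD of library B-scores, with initial fluorescence B-score within 3 of them, cut at about 5.3 in these data; same plate scores as AID 2156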;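 also: B-score of peak minus minimum over baseline fluorescence ratio after K+ and Tl+ stimulus; positive B-score means potentiation of KCNQ2 with more thallium influx and brighter signal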
Target sequence (O88943 whole entry, looked up): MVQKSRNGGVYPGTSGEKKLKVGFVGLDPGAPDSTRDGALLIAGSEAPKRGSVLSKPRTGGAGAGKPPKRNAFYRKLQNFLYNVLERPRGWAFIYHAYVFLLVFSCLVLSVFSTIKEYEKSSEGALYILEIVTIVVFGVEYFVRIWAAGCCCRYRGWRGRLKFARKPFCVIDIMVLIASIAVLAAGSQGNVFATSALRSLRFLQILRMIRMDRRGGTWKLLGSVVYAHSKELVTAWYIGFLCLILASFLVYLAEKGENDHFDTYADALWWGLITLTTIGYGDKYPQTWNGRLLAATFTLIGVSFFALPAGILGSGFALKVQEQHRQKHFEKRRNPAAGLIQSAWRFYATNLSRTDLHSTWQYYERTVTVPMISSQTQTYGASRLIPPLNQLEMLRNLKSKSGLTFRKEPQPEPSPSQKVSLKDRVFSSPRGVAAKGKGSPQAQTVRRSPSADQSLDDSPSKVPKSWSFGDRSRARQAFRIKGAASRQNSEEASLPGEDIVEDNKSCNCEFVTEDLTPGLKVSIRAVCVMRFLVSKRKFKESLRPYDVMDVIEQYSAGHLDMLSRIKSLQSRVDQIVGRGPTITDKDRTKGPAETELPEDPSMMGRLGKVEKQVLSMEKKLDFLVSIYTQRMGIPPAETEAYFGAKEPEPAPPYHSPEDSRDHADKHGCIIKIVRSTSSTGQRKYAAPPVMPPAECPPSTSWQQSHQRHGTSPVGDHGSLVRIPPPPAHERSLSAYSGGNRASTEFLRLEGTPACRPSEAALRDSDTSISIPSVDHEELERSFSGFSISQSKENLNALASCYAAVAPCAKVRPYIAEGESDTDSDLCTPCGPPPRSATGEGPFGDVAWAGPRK
KCNQ2 block: inhibitors of rat KCNQ2 potassium channel; CHO-K1 KCNQ2, FluxOR thallium flux, 20 min; stronger effect = lower value; AID 2156; 1.1% of 310,000 active; B-score at 10 µM;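 active = fluorescence ratio B-score at most minus 3 library SDs, with starting brightness B-score within 2 library SDs, cut at about -5.5 in these data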
Numbers without * were called inactive; i = inactive; / = not tested or not shown. Only some compounds are listed: those with a hit (about 1.6% of all), similar ones and a draw of the others.

SMILES | KCNQ2 enhance | KCNQ2 block
O=[N+]([O-])c1ccc(C2(O)CN(c3ccccc3)C3=[N+]2CCS3)cc1 (configuration not stated) | -6.52 | -6.52*
O=C(NCc1ccc2c(c1)OCO2)c1ccc2c(c1)N(Cc1c(F)cccc1Cl)C(=O)CS2 | 8.68* | i
CCOC(=O)N1CCN(C(=O)c2ccc3c(c2)N=C(C)c2cc(Cl)ccc2S3)CC1 | / | i
CCCOc1ccc(CN(CCC#N)C(=S)NC(=O)c2ccccc2)cc1 | 7.12* | i
CCCCn1c(=N)n(CC(O)COc2ccc(C)cc2)c2ccccc21 (configuration not stated) | / | i
CC(C)Cc1csc(NC(=O)c2ccccc2Cl)c1C(=O)O | / | i
O=S(=O)(Nc1c(S(=O)(=O)c2ccccc2)c2nc3ccccc3nc2n1C1CCCCC1)c1ccccc1 | -6.15 | -6.15*
O=C(NC1=NCCS1)c1cc(-c2cccc(Br)c2)nc2ccccc12 | / | i
COc1ccc(-c2cc(C(F)(F)F)n3nc(C)cc3n2)cc1 | / | i
CCOc1ccc(CNc2nc3ccccc3n2CCN2CCOCC2)cc1 | / | i
CCOc1ccc(C(O)(c2ccccc2)C(CN2CCCC2)c2ccccc2)cc1 (configuration not stated) | / | i
CCOc1cc(Br)cc(/C=N/NC(=O)c2cccnc2)c1O | 1.04 | i
COc1cc(C(=O)OCC(C)=O)cc(NC(=O)c2ccco2)c1OC | / | i
Cc1nn(C)c2nc(-c3cccs3)cc(C(F)(F)F)c12 | / | i
O=C(CSc1nc2cc(Cl)ccc2s1)N1CCCc2ccccc21 | -5.92 | -5.92*
CCc1cccc(NC(=O)c2ccc(CNc3c(N4CCCC4)c(=O)c3=O)cc2)c1 | / | i
CCc1ccc(Nc2cc(C)nc3ncnn23)cc1 | 1.43 | i
Cc1ccccc1NC(=O)NNC(=O)COc1ccc2ccccc2c1 | 0.7 | i
CCCCN(CCCC)C(=S)NC(=O)c1ccccc1Cl | 19.1* | i
CCN(CCNC(=O)C1CCCN(Cc2nc(-c3ccc(OC)cc3)oc2C)C1)c1ccccc1 (configuration not stated) | -8.68 | -8.68*
CCOc1ccc(CCNC(=O)CN2C(=O)COc3ccc(S(=O)(=O)N4CCOCC4)cc32)cc1 | / | i
CC(=O)N1CCN(c2cc(N3CCc4ccccc4C3)c(F)cc2[N+](=O)[O-])CC1 | -5.61 | -5.61*
OC(CNCc1ccccc1F)(c1ccc(F)cc1)c1ccc(F)cc1 | / | i
CCn1c(COc2ccccc2OC)nnc1SCC(=O)NC1CCCC1 | 0.14 | i
CC(Sc1n[nH]c(N)n1)C(=O)NC1CCCCC1C (configuration not stated) | 0.65 | i
SMILES | KCNQ2 enhance | KCNQ2 block
Cc1ccc(-c2nc(CN3CCN(C(=O)C4CCCO4)CC3)cs2)cc1 (configuration not stated) | 0.01 | i
Oc1c(Br)cc(Cl)cc1C=Nc1ccccc1Br | 8.36* | i
c1ccc(-c2c(-c3ccccc3)n(Cc3ccco3)c3ncnc(NCCCn4ccnc4)c23)cc1 | -10.7 | -10.7*
O=C(Nc1ccncc1)Nc1cccc(F)c1 | / | i
COc1cc2c(cc1OC)C(c1ccc(-c3cc(Cl)ccc3Cl)o1)=NCC2 | / | i
COc1ccc(C)cc1NCC(=O)Nc1ccc(C(C)(C)C)cc1 | / | i
O=C(c1ccc(Cl)c(S(=O)(=O)N2CCCC2)c1)N1CCN(c2ccccn2)CC1 | 0.71 | i
O=C(O)C1=C(OCc2ccc(F)c(F)c2)C(=O)NCC1 | 1.46 | i
COc1ccc2c(c1)[nH]c1c(N3CCN(Cc4ccc5c(c4)OCO5)CC3)ncnc12 | -8.09 | -8.09*
CC(C)c1nc(SCC(=O)N2CCN(c3ccccc3)CC2)c2c(=O)n(C)c(=O)n(C)c2n1 | 6.23* | i
CCOc1ccccc1N(C)C(=O)Cn1ncc2c([nH]c3ccc(C)cc32)c1=O | / | i
C=CCNC(=O)C(=O)Nc1ccc2c(c1)N(S(=O)(=O)c1cccs1)CCC2 | / | i
Cc1ccc(S(=O)(=O)Nc2cccc3ncccc23)s1 | 5.98* | i
COc1ccc(CCN(Cc2nc(-c3ccccc3)no2)Cc2nc(-c3ccccc3)no2)cc1OC | -6.22 | -6.22*
COc1ccc2c(C)c(C(=O)N3CCN(Cc4ccccc4)CC3)oc2c1 | -6.19 | -6.19*
O=C(OCc1ccccc1F)c1cnc(Cl)c(Cl)c1 | 0.68 | i
CCCC(=O)Nc1ccc(C#Cc2ccccc2)cc1 | / | i
O=C(O)c1ccc(Br)cn1 | / | i
CS(=O)(=O)c1ccc(C(=O)N(CCc2ccccc2)Cc2ccccc2)cc1 | / | i
C/C=C/c1ccc(OCC(=O)N2CCc3cc(OC)c(OC)cc3C2)c(OC)c1 | 1.13 | i
Cc1cccc(C(=O)Nc2nsc(N)n2)c1 | / | i

Compound activity: PubChem BioAssay, Johns Hopkins Ion Channel Center
